According to PubChem BioAssay AID2289 (National Center for Advancing Translational Sciences (NCATS), 2010):
The campaign covered roughly 340,000 compounds. About 3,300 (0.97%) were called active. Another 9% or so got no clear call; they are omitted. Calls follow the shape of the dose curve; as a rule, active = well fitted inhibition curve with a large enough effect; inconclusive = small, poorly fitted or top-dose-only effect, or effect the other way; inactive = flat fitted curve, though single readings scatter. This is one part of the list.

Assay: qHTS Assay for Modulators of miRNAs and/or Inhibitors of miR-21; also: nearly all actives have a fitted effect of over 55% in size
Details: HeLa miR-21-FLuc reporter, luciferase luminescence, 48 h; actives lower the signal
How it was run: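 HeLa miR-21-FLuc reporter line, endogenous miR-21; 2000 cells/well in DMEM/10% FBS; compound titration up to ~40uM final, 48 h, 37 degree Celsius; luciferase detection reagent, 15 min lysis, CCD luminescence.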
Potency is read from the fitted curve at half-maximal effect.

Potency, active:
Clc1ccc(-c2noc(CN3CCOCC3)n2)cc1 16.5 µM, c1ccc(OCCOc2cccc3cccnc23)cc1 13.1 µM, O=[N+]([O-])c1ccccc1OCCCOc1cccc2cccnc12 5.21 µM, Brc1ccccc1OCCOc1cccc2cccnc12 11.7 µM, COc1cccc(OC)c1OCCCOc1cccc2cccnc12 7.36 µM, CC(C)Sc1nc(SCC(=O)O)c2c3c(sc2n1)COC(C)(C)C3 9.27 µM, COCCCNC(=O)C1CCN(C(=O)c2oc3cc4sc(N(C)C)nc4cc3c2C)CC1 14.7 µM, Cc1ccc(C)c(NC(=S)c2ccc3ccccc3n2)c1 1.65 µM, Cc1ccccc1NC(=S)c1ccc2ccccc2n1 7.36 µM, N/C(=N\OC(=O)COc1ccc2ccccc2c1Br)c1ccccn1 7.36 µM, N/C(=N\OC(=O)COc1ccc2ccccc2c1Br)c1ccncc1 16.5 µM, CCOC(=O)c1c(NC(=O)CN2CCN(C)CC2)sc(C(=O)Nc2ccccc2)c1C 18.5 µM, COc1cc(/C=N/NS(=O)(=O)c2ccc3ccccc3c2)ccc1OCc1ccc(C(=O)O)cc1 0.414 µM, COc1cc(/C=N/NS(=O)(=O)c2ccc(C)cc2)ccc1OCc1cccc(C(=O)O)c1 0.464 µM, Cc1cc(SCC(=O)Nc2nsc(-c3ccc(C(C)(C)C)cc3)n2)nc2ccccc12 2.33 µM, BrC(=C\c1ccccc1)/C=N/Nc1nc2ccccc2[nH]1 16.5 µM, COc1ccccc1-c1cc(C(=O)NC2CCCC2)no1 14.7 µM, Brc1ccc(-c2nnc(Cc3ccccc3)o2)cc1 13.1 µM, Nc1ccc(O)c2c(=O)cc(-c3ccccc3Cl)oc12 3.29 µM, Clc1ccccc1OCc1nnc(-c2ccccc2Br)o1 4.65 µM, O=c1c2ccccc2nc(SCc2nc3ccccc3s2)n1CCCO 11.7 µM, S=C(c1ccc(-c2ccccc2Cl)o1)N1CCCCC1 3.29 µM, Cc1cccnc1NC(=S)NC(=O)/C=C/c1ccco1 9.27 µM, O=C(NC(=S)Nc1ccc2ncccc2c1)c1ccccc1 6.56 µM, CCOc1ccc(CNC(=O)c2ccc(NC(=O)c3nsc4ccccc34)cc2)cc1 1.85 µM, CCn1c(C)nc2cc(C(=O)NNC(=S)Nc3ccccc3)ccc21 0.927 µM, Cc1cc2nc(-c3cccc(NC(=O)COc4ccc(C(C)C)cc4)c3)oc2cc1C 0.369 µM, Cc1c(C)n(CCc2ccccc2)c2ncnc(NCCO)c12 4.14 µM, O=C(Nc1ccsc1C(=O)O)c1cccc(C(F)(F)F)c1 7.36 µM, Cc1c(C(=O)OC(C)C)sc(N)c1C(=O)OC(C)C 6.56 µM, Cc1ccoc1C(=O)Nc1cccc(Oc2ccccc2)c1 3.29 µM, C/C(=N\NC(=O)c1cccc(N/N=C(\C)c2ccccc2)c1)c1ccccc1 14.7 µM, Nc1ccc2oc(-c3ccccc3Cl)cc(=O)c2c1O 6.56 µM, CCCc1cc(=O)n2[nH]c(-c3ccccc3)cc2n1 4.14 µM, Oc1ccc(-c2cn3ccccc3n2)cc1O 3.29 µM, CN1CCN(c2ccc(NC(=O)c3cc4ccccc4o3)cc2)CC1 0.927 µM, O=C(N/N=C/C=C/c1ccccc1)c1ccccn1 5.85 µM, O=C(/C=C\Nc1ccc(Br)cc1)c1cccnc1 1.31 µM, Oc1ccc(/C=N/Nc2ccc(C(F)(F)F)cn2)cc1O 10.4 µM, CC(C)c1ccc(/C=C/C(=O)N2CCOCC2)cc1 2.93 µM, COc1ccccc1NC(=O)c1csc2c1CCC(C)C2 (centres undefined) 5.85 µM, Cc1ccsc1C(=O)NNC(=O)C1CC=CCC1C(=O)O (centres undefined) 4.65 µM, CCc1cccc(C)c1NC(=O)Cn1nc(C)n2cccc2c1=O 4.65 µM, O=C(N=C1c2ccccc2CN1c1ccc(F)c(Cl)c1)c1cccnc1Cl 6.56 µM, O=C(O)c1ccccc1C(=O)NNc1cccc(Cl)n1 5.85 µM, O=C(c1ccc(COCC(F)(F)F)cc1)N1CCN(c2ccccn2)CC1 14.7 µM, COc1ccc(C(=O)N/N=C(/C)c2ccc(N3CCCCC3)cc2)cc1 8.26 µM, O=C(N/N=C/c1ccccc1F)NC1CCCCC1 10.4 µM, O=C(CSc1nnc(C2CCCCC2)o1)Nc1ccccc1Cl 7.36 µM, CC(C)(C)CC(=O)Nc1nnc(-c2cccs2)s1 1.31 µM, O=C(O)c1ccc(N/N=C/c2cccc3cccnc23)cc1 0.369 µM, Cc1ccc(Nc2cc(C)nc(-c3ccccc3)n2)cc1 7.36 µM, O=C1NC(c2ccc(Br)cc2)=N/C1=C/c1ccco1 0.927 µM, C=CCSc1cc(C)nc2c(-c3ccccc3)cnn12 2.07 µM, CCc1cc2c(SCC(=O)c3ccccc3)ncnc2s1 8.26 µM, Cc1ccc(-c2nnc(/C=C/c3ccccc3)o2)cc1 0.329 µM, Cc1cc(Cl)c2oc(C(=O)N(C)C3CCOC3)c(C)c2c1 (centres undefined) 14.7 µM, COC(=O)c1sc(-c2ccc(C(C)(C)C)cc2)cc1NC(=O)COCC(=O)O 11.7 µM, Cc1cc(C(=O)CSc2ccc(F)cc2)cc(C)c1O 9.27 µM, CC1(C)CC(=O)c2c(O)cc(OCc3ccc(Br)cc3)cc2O1 3.29 µM, O=C(/C=C/c1ccc2c(c1)OCCCO2)c1ccccc1O 2.07 µM, c1ccc2c(c1)CCN(C1=Nc3cccc4cccc1c34)C2 18.5 µM, Cc1nn(-c2ccccc2)c(Cl)c1/C=N/NC(N)=O 16.5 µM, COc1ccc(/C=N/n2c(N)nc3ccccc32)cc1OC 16.5 µM, COc1ccc(OCCn2c(=O)sc3ccccc32)cc1 14.7 µM, Cc1ccc(NC(=O)CC2CCCC2)c(Br)c1 14.7 µM, CCOc1ccc(/C=N/N(C)c2ccccc2)cc1OC 4.65 µM, COc1ccc(C2=NN(C(C)=O)C(c3cccs3)C2)cc1OC (centres undefined) 8.26 µM, O=C1CN(c2nc(-c3cccs3)nc3sc4c(c23)CCCC4)CCN1 10.4 µM, COc1ccc(C(=O)NC2=Nc3ccccc3N=C(C)C2c2ccccc2)cc1 (centres undefined) 13.1 µM, Cc1cc(C)n2ncc(/C(N)=N/OC(=O)c3ccccc3F)c2n1 1.85 µM, CCN(CC)CCn1c2ccccc2c2nc3ccc([N+](=O)[O-])cc3cc21 14.7 µM, COc1ccccc1OCCCOc1ccc(C)cc1Br 14.7 µM, Cc1ccc2nc3sc(C(=O)NCc4ccco4)c(N)c3cc2c1 0.521 µM, CCn1c(C)nc2cc(C(=O)NNC(=S)Nc3ccccc3Cl)ccc21 7.36 µM, CC(=O)Oc1ccc(C(=O)[C@H]2[C@H]3C(=O)N(c4ccc5ccccc5c4)C(=O)[C@H]3[C@@H]3C=CC=NN32)cc1 6.56 µM, COc1ccc(C(=O)Nc2nnc(S(=O)(=O)N3CCC(C)CC3)s2)cc1OC 0.464 µM, CC(=O)Nc1ccc(C(=O)NCCc2ccccc2)cc1 7.36 µM, Cc1ccsc1C(=O)NN=C1CCCCCC1 3.69 µM, COc1ccccc1NC(CC(=O)c1ccccc1)C(=O)OCC(=O)c1ccc(C)c(C)c1 (centres undefined) 1.04 µM, CCCNC(=O)c1c(Cl)cnn1-c1ccc(C)cc1 4.14 µM, C=CCn1c(SCC(=O)Nc2ccc(-c3nc4ccc(C)cc4s3)cc2)nnc1-c1ccccc1 1.17 µM, Cc1ccc2scc(N3CCCC(C)C3)c(=O)c2c1 (centres undefined) 6.56 µM, NC(=O)c1sc2nc(-c3cccs3)ccc2c1N 13.1 µM, CCOC(=O)C1=C(CSc2nc(-c3ccccc3)ccc2C#N)OC(N)=C(C#N)C1c1ccc(OC)cc1 (centres undefined) 11.7 µM, O=C(Nc1ccccc1)OCc1cc(-c2ccccc2Cl)on1 11.7 µM, Cc1ccc(N/C=C2/Sc3ccccc3NC2=O)cc1 4.14 µM, Cc1ccc(O)c(-c2cc(C(=O)Nc3cccnc3)[nH]n2)c1 2.61 µM, Cc1ccccc1OCC1Cc2c(nc(N)c(C#N)c2N)O1 (centres undefined) 14.7 µM, COc1ccc(/C=C/c2ccncc2)cc1OC 16.5 µM, CC1CCN(C(=S)NCCc2ccccc2)CC1 2.93 µM, Cc1csc2nc(CSc3nc4ccccc4o3)c(Br)n12 4.65 µM, O=C(COc1ccc(Br)cc1Br)NC(=O)NC1CCCC1 5.21 µM, CC(C)(C)n1cnc2cc(NCc3ccc(Br)cc3)ccc21 4.14 µM, CCOC(=O)c1c(C)[nH]c(C(=O)OCCOc2ccccc2C)c1C 1.85 µM, COC(=O)c1ccc(N2OC3(C)C=CC2CC3)cc1 (centres undefined) 13.1 µM, Cc1cc(C(=O)NNC(=S)Nc2ccccc2C)cs1 1.65 µM, COCC(C)N=C1NN=C(c2c[nH]c3ccccc23)CS1 (centres undefined) 6.56 µM, Cc1c(C(N)=O)sc2nc(-c3ccccc3)cn12 11.7 µM, O=C1c2ccccc2-c2nc3ccccc3cc21 1.47 µM, Cc1cc(C)cc(N(CC(=O)Nc2ccc(-c3nc4ccc(C)cc4s3)cc2)S(C)(=O)=O)c1 3.29 µM, O=C(Nc1ccc2oc(-c3ccccc3Cl)nc2c1)c1ncn[nH]1 0.927 µM, Nc1c(C(=O)N2CCCC2)sc2nc(-c3ccccc3)ccc12 3.69 µM, Cc1cc(=O)[nH]c(N/N=C/c2cc(C)n(-c3ccccc3)c2C)n1 3.29 µM
